Results taken from PubChem BioAssay (Tox21).
Inconclusive results are not listed. Activity calls are given as the source filed them. Unless noted, the call rests on the fitted dose curve; in most records, active means well fitted curve in the direction sought with a large enough effect in the repeat runs; inconclusive means weak or mixed curves; inactive means no such curve, though single readings can be large; an effect the other way counts as inactive or inconclusive.

Assays:
[1] = qHTS assay to identify aromatase inhibitors - cell viability counter screen (AID 743084);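 further: cells stimulated with testosterone during compound exposure; nearly all actives have a fitted effect of over 55% in size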
[2] = qHTS assay to identify small molecule that activate the aryl hydrocarbon receptor (AhR) signaling pathway - cell viability counter screen (AID 743086);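 further: HepG2 liver cells carrying the AhR DRE luciferase reporter; series mostly up to about 70 µM; nearly all actives have a fitted effect of over 45% in size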
How it was run: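 HepG2-AhR-luc (HG2L7.5c1) cells, 4000/well, treated 24 h at 37 C with compound; viability measured as CellTiter-Fluor fluorescence after 30 min in the same wells as the luciferase read.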

[3] = qHTS assay for small molecule agonists of the antioxidant response element (ARE) signaling pathway (AID 743202; active means well fitted activation curve with a large enough effect in the signal ratio in the repeat runs, not every such curve was filed as active; the % refers to the signal ratio)
How it was run: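 HepG2 ARE-bla cells; 16 h treatment at 37 C; FRET-based beta-lactamase fluorescence read after 2 h substrate incubation at room temperature.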

[4] = qHTS assay for small molecule agonists of the antioxidant response element (ARE) signaling pathway - cell viability counter screen (AID 743203; calls by dose curve; further: nearly all actives have a fitted effect of over 55% in size)
How it was run: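 Viability counter screen: stably transfected ARE-bla HepG2 line, 16 hrs compound exposure at 37C/5% CO2, ATP-based CellTiter-Glo luminescence measured in the reporter wells.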

[5] = qHTS assay for small molecule activators of the heat shock response signaling pathway (AID 743210; active means well fitted activation curve with a large enough effect in the signal ratio in the repeat runs, with a control signal flat, not every such curve was filed as active; the % refers to the signal ratio;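 further: HeLa cells with beta-lactamase reporter driven by heat shock elements; series mostly up to about 63 µM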)
How it was run: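 Following overnight attachment, HSE-bla HeLa cells received test compounds for 5 h at 37 C; beta-lactamase activity was then detected via FRET substrate fluorescence.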

[6] = qHTS assay to identify small molecule agonists of the peroxisome proliferator-activated receptor delta (PPARd) signaling pathway - cell viability counter screen (AID 743211); further: nearly all actives have a fitted effect of over 55% in size
How it was run: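 In the same wells used for beta-lactamase reporter measurement, cytotoxicity is scored by CellTiter-Glo. HEK293H PPARd-bla cells receive compound for 17 h at 37C following a 5 h settling period.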

[7] = molecular target: Peroxisome proliferator-activated receptor delta (Homo sapiens) (UniProt Q03181); assay: qHTS assay to identify small molecule agonists of the peroxisome proliferator-activated receptor delta (PPARd) signaling pathway (AID 743212; calls by dose curve)
Sequence of Peroxisome proliferator-activated receptor delta (Homo sapiens) (Q03181 whole entry, looked up): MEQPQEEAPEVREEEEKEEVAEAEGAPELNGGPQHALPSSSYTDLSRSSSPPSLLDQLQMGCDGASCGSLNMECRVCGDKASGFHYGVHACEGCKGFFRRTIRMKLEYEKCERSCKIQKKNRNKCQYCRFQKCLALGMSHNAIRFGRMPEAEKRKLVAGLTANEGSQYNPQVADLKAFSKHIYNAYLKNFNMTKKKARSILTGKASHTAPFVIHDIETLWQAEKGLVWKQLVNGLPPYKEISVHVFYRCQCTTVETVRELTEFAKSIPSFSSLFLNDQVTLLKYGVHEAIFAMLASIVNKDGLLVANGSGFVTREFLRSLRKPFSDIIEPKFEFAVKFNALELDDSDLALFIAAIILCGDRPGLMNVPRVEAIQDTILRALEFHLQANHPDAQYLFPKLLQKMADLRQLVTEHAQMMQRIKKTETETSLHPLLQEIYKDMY
How it was run: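 Tox21 library screened in GeneBLAzer PPARd UAS-bla HEK293H cells. After compound treatment at 37 C, a FRET-based beta-lactamase substrate was applied for 2 h and fluorescence recorded.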

[8] = qHTS assay to identify small molecule antagonists of the peroxisome proliferator-activated receptor delta (PPARd) signaling pathway - cell viability counter screen (AID 743213); further: nearly all actives have a fitted effect of over 50% in size
How it was run: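 Cytotoxicity counter screen: CellTiter-Glo luminescence read 30 min after addition, in the same wells as the reporter assay. There, PPARd UAS-bla HEK293H cells (3000/well) were treated 17 h at 37 C with compound and 300 nM L165041.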

[9] = molecular target: Peroxisome proliferator-activated receptor delta (Homo sapiens) (UniProt Q03181); assay: qHTS assay to identify small molecule antagonists of the peroxisome proliferator-activated receptor delta (PPARd) signaling pathway (AID 743215; active means well fitted inhibition curve with a large enough effect in the signal ratio in the repeat runs, not every such curve was filed as active; the % refers to the signal ratio;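 further: cells stimulated with agonist L165041 at 300 nM final during compound exposure; series mostly up to about 62 µM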)
How it was run: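 Plated HEK293H PPARd-bla cells rested 5 h at 37 C and 5% CO2. Compound, then agonist L165041 at 300 nM final, was added; 17 h at 37 C followed. Substrate loading, 2 h room temperature, fluorescence measured.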

[10] = qHTS assay to identify small molecule agonists of the farnesoid-X-receptor (FXR) signaling pathway - cell viability counter screen (AID 743218); further: nearly all actives have a fitted effect of over 45% in size
How it was run: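 Viability of FXR-bla HEK 293T cells is measured by ATP-based CellTiter-Glo luminescence following 16 h compound treatment at 37 C and a prior 2 h room-temperature beta-lactamase substrate step.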

[11] = molecular target: Bile acid receptor (Homo sapiens) (UniProt Q96RI1); assay: qHTS assay to identify small molecule agonists of the farnesoid-X-receptor (FXR) signaling pathway (AID 743220; active means well fitted activation curve with a large enough effect in the signal ratio in the repeat runs, not every such curve was filed as active; the % refers to the signal ratio)
Sequence of Bile acid receptor (Homo sapiens) (Q96RI1 whole entry, looked up): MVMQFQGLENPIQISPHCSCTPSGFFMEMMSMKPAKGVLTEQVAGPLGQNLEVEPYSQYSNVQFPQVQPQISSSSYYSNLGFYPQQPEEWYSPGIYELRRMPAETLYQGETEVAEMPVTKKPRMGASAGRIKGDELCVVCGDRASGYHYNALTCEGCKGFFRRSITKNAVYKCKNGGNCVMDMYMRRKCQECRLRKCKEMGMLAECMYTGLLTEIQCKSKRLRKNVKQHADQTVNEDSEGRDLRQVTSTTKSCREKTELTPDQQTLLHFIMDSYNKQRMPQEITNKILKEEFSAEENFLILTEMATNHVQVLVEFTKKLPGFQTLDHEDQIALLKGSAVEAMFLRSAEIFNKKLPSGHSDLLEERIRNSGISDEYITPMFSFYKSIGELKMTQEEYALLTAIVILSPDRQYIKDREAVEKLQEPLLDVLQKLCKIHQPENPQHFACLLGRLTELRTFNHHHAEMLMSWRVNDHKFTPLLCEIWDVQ
How it was run: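 FXR-UAS-bla HEK 293T cells carrying a UAS-driven beta-lactamase reporter were plated for 5 h at 37C/5% CO2, then exposed to DMSO-dissolved Tox21 10K compounds for 16 h at 37C. A LiveBLAzer B/G FRET substrate was loaded for 2 h at room temperature before fluorescence reading.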

[12] = qHTS assay to identify small molecule antagonists of the farnesoid-X-receptor (FXR) signaling pathway - cell viability counter screen (AID 743221; active means well fitted cell-killing curve with a large enough effect in the repeat runs, not every such curve was filed as active; further: nearly all actives have a fitted effect of over 50% in size)
How it was run: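 Here viability was scored by luminescence after CellTiter-Glo addition to wells already read for beta-lactamase. Prior treatment: compound plus CDCA (50 uM final), 16 h, 37 C, HEK 293T FXR-bla cells.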

[13] = molecular target: Peroxisome proliferator-activated receptor gamma (Homo sapiens) (UniProt P37231); assay: qHTS assay to identify small molecule agonists of the peroxisome proliferator-activated receptor gamma (PPARg) signaling pathway (AID 743094; active means well fitted activation curve with a large enough effect in the signal ratio in the repeat runs, not every such curve was filed as active; the % refers to the signal ratio)
Sequence of Peroxisome proliferator-activated receptor gamma (Homo sapiens) (P37231 whole entry, looked up): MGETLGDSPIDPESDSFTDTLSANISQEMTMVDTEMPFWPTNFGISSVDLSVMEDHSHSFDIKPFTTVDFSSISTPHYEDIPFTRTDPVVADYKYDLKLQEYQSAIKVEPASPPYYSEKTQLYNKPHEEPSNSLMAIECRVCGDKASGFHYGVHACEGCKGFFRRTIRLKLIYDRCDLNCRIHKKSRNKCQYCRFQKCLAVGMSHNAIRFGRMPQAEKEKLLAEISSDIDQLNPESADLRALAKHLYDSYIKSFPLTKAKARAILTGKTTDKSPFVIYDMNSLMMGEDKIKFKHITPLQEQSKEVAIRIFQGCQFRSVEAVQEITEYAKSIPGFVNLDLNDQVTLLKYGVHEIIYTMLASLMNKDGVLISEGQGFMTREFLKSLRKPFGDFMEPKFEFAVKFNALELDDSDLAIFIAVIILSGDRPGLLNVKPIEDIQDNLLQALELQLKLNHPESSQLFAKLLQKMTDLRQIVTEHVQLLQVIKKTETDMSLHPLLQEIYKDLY
How it was run: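 Reporter activation was scored by fluorescence of cleaved LiveBLAzer B/G substrate (1 h, room temperature) in PPARg-bla HEK293H cells previously treated 17 h at 37C with DMSO-dissolved compounds.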

[14] = qHTS assay to identify small molecule antagonists of the peroxisome proliferator-activated receptor gamma (PPARg) signaling pathway - cell viability counter screen (AID 743194); further: nearly all actives have a fitted effect of over 55% in size
How it was run: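 Cytotoxicity counter screen in PPARg-bla HEK293H cells, same wells as reporter assay. Compounds plus 50 nM rosiglitazone (final) for 17 h at 37 C, then viability read by CellTiter-Glo luminescence.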

[15] = qHTS assay for small molecule activators of the heat shock response signaling pathway - cell viability counter screen (AID 743209); further: nearly all actives have a fitted effect of over 50% in size
How it was run: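 Viability of HSE-bla HeLa cells is measured with CellTiter-Glo in the wells already used for the reporter read. Compound exposure lasts 5 h at 37 C, and luminescence is read after 30 min at room temperature.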

[16] = molecular target: Vitamin D3 receptor (Homo sapiens) (UniProt P11473); assay: qHTS assay to identify small molecule agonists of the vitamin D receptor (VDR) signaling pathway (AID 743222; calls by dose curve)
Sequence of Vitamin D3 receptor (Homo sapiens) (P11473 whole entry, looked up): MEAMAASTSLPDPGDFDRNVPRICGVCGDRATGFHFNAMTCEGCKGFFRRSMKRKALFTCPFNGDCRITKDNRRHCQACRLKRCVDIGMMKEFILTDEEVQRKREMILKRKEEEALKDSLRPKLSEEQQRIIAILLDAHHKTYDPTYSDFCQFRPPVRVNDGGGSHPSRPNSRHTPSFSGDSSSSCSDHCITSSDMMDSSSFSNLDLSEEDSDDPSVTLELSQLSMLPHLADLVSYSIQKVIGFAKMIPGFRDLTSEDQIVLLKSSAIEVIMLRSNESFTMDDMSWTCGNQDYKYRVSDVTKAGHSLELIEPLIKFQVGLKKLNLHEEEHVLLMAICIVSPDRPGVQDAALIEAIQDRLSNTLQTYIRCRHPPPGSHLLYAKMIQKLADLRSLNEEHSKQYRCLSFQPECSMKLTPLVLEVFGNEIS
How it was run: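 Fluorescence from cleaved LiveBLAzer B/G FRET substrate served as readout. VDR-bla cells had been treated 16 h at 37C with test compounds in DMSO, following a 4 h settling period, and substrate was loaded for 2 h at RT.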

[17] = molecular target: Vitamin D3 receptor (Homo sapiens) (UniProt P11473); assay: qHTS assay to identify small molecule antagonists of the vitamin D receptor (VDR) signaling pathway (AID 743223; active means well fitted inhibition curve with a large enough effect in the signal ratio in the repeat runs, not every such curve was filed as active; the % refers to the signal ratio)
How it was run: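 Inhibition of agonist-driven VDR signalling is scored in VDR-bla cells: 3 nM final 1alpha,25-dihydroxyvitamin D3 plus compound, 16 h at 37C, then beta-lactamase detection by FRET substrate fluorescence after 2 h.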

[18] = molecular target: Peroxisome proliferator-activated receptor gamma (Homo sapiens) (UniProt P37231); assay: qHTS assay to identify small molecule antagonists of the peroxisome proliferator-activated receptor gamma (PPARg) signaling pathway (AID 743191; calls by dose curve; further: series mostly up to about 63 µM; nearly all actives have a fitted effect of over 30% in size)
How it was run: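 GeneBLAzer PPARg UAS-bla HEK293H cells, 5 h post-plating, exposed to compounds 17 h at 37C. LiveBLAzer B/G FRET substrate added for 1 h at room temperature; beta-lactamase reporter read by fluorescence intensity.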

[19] = molecular target: Bile acid receptor (Homo sapiens) (UniProt Q96RI1); assay: qHTS assay to identify small molecule antagonists of the farnesoid-X-receptor (FXR) signaling pathway (AID 743217; active means well fitted inhibition curve with a large enough effect in the signal ratio in the repeat runs, not every such curve was filed as active; the % refers to the signal ratio)
How it was run: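 Screen of the Tox21 10K library in quantitative HTS format using FXR-UAS-bla HEK 293T reporter cells. Agonist chenodeoxycholic acid, 50 uM final, added with compounds; 16 h incubation at 37 °C; beta-lactamase FRET fluorescence measured.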

[20] = molecular target: Aryl hydrocarbon receptor (Homo sapiens) (UniProt P35869); assay: qHTS assay to identify small molecule that activate the aryl hydrocarbon receptor (AhR) signaling pathway (AID 743085);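 further: HG2L7.5c1 human HepG2 liver cells with stably integrated DRE-driven firefly reporter; series mostly up to about 70 µM; nearly all actives have a fitted effect of over 15% in size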
Sequence of Aryl hydrocarbon receptor (Homo sapiens) (P35869 whole entry, looked up): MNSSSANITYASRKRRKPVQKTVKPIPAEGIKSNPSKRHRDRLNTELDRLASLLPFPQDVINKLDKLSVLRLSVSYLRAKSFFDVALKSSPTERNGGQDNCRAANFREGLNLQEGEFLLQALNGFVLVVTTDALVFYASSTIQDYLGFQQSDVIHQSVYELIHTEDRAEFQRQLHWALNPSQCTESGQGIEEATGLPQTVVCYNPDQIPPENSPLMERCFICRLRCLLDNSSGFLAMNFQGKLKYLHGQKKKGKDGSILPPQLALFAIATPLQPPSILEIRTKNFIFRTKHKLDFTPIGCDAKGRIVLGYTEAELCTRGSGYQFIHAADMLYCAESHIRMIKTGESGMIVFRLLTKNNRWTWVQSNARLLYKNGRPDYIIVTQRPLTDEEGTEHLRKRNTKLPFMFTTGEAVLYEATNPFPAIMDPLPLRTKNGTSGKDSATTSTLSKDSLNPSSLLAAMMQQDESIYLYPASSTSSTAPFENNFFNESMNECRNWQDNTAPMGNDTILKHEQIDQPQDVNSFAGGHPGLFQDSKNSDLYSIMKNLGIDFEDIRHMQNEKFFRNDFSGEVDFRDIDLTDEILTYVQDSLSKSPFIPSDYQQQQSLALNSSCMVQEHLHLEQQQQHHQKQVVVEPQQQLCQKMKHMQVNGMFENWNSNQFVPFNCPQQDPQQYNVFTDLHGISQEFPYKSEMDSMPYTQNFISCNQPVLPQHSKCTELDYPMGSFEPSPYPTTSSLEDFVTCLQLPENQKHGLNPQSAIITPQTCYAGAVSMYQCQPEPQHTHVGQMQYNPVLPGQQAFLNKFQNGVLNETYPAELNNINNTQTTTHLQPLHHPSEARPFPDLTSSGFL
How it was run: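 Stably transfected human liver carcinoma cells (HG2L7.5c1; 20 DRE-firefly luciferase) were incubated 5 h, dosed, and kept 24 h at 37C. Agonism was scored from increased luciferase luminescence.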

Measured: Potency

C[N+]1(CC2COC(c3ccccc3)(c3ccccc3)O2)CCCCC1 (stereo unspecified)
inactive: [1] | [2] | [3] | [4] | [5] | [6] | [7] | [8] | [9] | [10] | [11] | [12]

CC(C)C1CCC(O)CC1 (stereo unspecified)
inactive: [1] | [13] | [14] | [3] | [4] | [15] | [5] | [6] | [8] | [12] | [16] | [17]

CC(C)COC(=O)c1ccc(N)cc1
inactive: [1] | [13] | [18] | [14] | [3] | [4] | [15] | [5] | [6] | [7] | [10] | [12] | [16] | [17]

COc1cc(C)nc(-n2nc(C)cc2OC)n1
inactive: [1] | [2] | [13] | [14] | [3] | [4] | [15] | [6] | [7] | [8] | [9] | [19] | [10] | [12]

CCOC(=O)c1ccccc1
inactive: [1] | [13] | [18] | [14] | [3] | [4] | [15] | [5] | [6] | [7] | [8] | [9] | [10] | [12] | [16] | [17]

CC[C@H]1OC(=O)[C@H](C)[C@@H](O[C@H]2C[C@@](C)(OC)[C@@H](O)[C@H](C)O2)[C@H](C)[C@@H](O[C@@H]2O[C@H](C)C[C@H](N(C)C)[C@H]2O)[C@](C)(OC)C[C@@H](C)C(=O)[C@H](C)[C@@H](O)[C@]1(C)O
inactive: [1] | [2] | [13] | [3] | [4] | [15] | [5] | [6] | [9] | [12]

O=C(O)CNC(=O)c1ccccc1
inactive: [1] | [2] | [13] | [14] | [3] | [4] | [15] | [7] | [8] | [10] | [12]

C[N+](C)(C)CCCCCCCCCC[N+](C)(C)C
inactive: [1] | [13] | [14] | [3] | [4] | [15] | [6] | [8] | [10] | [12] | [16] | [17]

Cc1cccc(C)c1NC(=O)CC12CCCN1CCC2
inactive: [1] | [2] | [14] | [4] | [15] | [8] | [9] | [19] | [10] | [11] | [12]

CN(C)C(=O)Oc1cccc([N+](C)(C)C)c1
inactive: [1] | [2] | [13] | [3] | [4] | [15] | [6] | [7] | [9] | [19] | [11] | [12] | [16] | [17]

CCCCS(=O)(=O)N[C@@H](Cc1ccc(OCCCCC2CCNCC2)cc1)C(=O)O
inactive: [1] | [2] | [13] | [14] | [3] | [4] | [15] | [6] | [7] | [9] | [10] | [12]

COc1cc(-c2ccc(=O)[nH]n2)ccc1OC(F)F
inactive: [1] | [2] | [13] | [3] | [4] | [15] | [6] | [19] | [11] | [12]

CC1=CCC(O)(C(C)C)CC1 (stereo unspecified)
inactive: [1] | [13] | [18] | [14] | [3] | [15] | [5] | [6] | [8] | [9] | [10] | [12] | [16]

NC(=O)Cc1cccc2ccccc12
inactive: [1] | [2] | [13] | [14] | [4] | [5] | [7] | [8] | [9] | [10] | [11] | [12]

CCO[Si](OCC)(OCC)c1ccccc1
inactive: [2] | [14] | [3] | [4] | [15] | [5] | [6] | [8] | [10] | [11] | [12] | [16] | [17]

C=C(C)C(=O)OCC(O)CO (stereo unspecified)
inactive: [18] | [14] | [3] | [4] | [15] | [5] | [7] | [8] | [9] | [10] | [11] | [12] | [16] | [17]

NC(=O)N[C@@H](CCC(=O)O)C(=O)O
inactive: [14] | [3] | [4] | [8] | [9] | [19] | [10] | [11] | [12] | [16] | [17]

CC1=C(C/C=C(\C)CCC[C@H](C)CCC[C@H](C)CCCC(C)C)C(=O)c2ccccc2C1=O
inactive: [1] | [13] | [3] | [5] | [8] | [9] | [10] | [12] | [16] | [17]

CC(C(=O)O)c1cccc(Oc2ccccc2)c1 (stereo unspecified)
inactive: [20] | [2] | [14] | [4] | [15] | [6] | [8] | [10] | [12] | [16] | [17]

COCCOCC(OC)OC
inactive: [18] | [14] | [3] | [4] | [15] | [5] | [6] | [8] | [19] | [10] | [11] | [12] | [16] | [17]
